Compound activity from PubChem.
GDH-TPI counter-1 = counter-screen for M. tuberculosis FBA inhibitors: GDH-TPI coupled enzymes. inhibition, % at 4.8 µM. 1.2% of 360,000 active. GDH-TPI coupled enzyme counterscreen, NADH absorbance; in the data active means inhibition above about 30%
Mtb hypoxia inh = inhibitors of hypoxia-regulated fluorescent reporter in Mycobacterium tuberculosis; M. tuberculosis hypoxia-regulated fluorescent reporter, fluorescence; fluorescence inhibition, % (no concentration beside the values); 0.1% of 300,000 active; in the data active means fluorescence inhibition mostly above about 23%, no sharp cut-off; inactive means mostly below about 17%
Mtb BioA inh = BioA (M. tuberculosis) enzyme inhibition; 0.096% of 360,000 active; purified M. tuberculosis BioA enzyme, plate reader; inhibition, % at 9.99 µM; in the data active means inhibition above about 40%
FadD28 binding = inhibitors of Mycobacterium tuberculosis FadD28 bisubstrate binding; inhibition, % at 12.5 µM; FadD28 bisubstrate probe binding, fluorescence polarization; 0.22% of 360,000 active; in the data active means inhibition above about 8.5%, passing the limit was not always enough
FBA Mtb inh = inhibitors of M. tuberculosis fructose-bisphosphate aldolase; P9WQA3; purified M. tuberculosis FBA, fluorescence read-out; AID 588726; inhibition, % at 1 µM; 2.3% of 360,000 active
Target sequence (P9WQA3 whole entry, looked up): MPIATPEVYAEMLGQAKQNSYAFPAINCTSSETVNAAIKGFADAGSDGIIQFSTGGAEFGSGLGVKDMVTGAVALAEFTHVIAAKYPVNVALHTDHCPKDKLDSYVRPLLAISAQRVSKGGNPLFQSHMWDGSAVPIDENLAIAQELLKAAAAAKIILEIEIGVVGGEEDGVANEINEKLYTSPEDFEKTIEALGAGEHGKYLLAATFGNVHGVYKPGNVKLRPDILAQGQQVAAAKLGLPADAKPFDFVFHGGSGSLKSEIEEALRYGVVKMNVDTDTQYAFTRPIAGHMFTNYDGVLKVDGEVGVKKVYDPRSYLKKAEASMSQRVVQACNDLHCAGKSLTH
Mtb FBA inh conf = Mtb FBA inhibition, confirmed; shares compounds with FBA Mtb inh; purified M. tuberculosis FBA, fluorescence read-out; inhibition, % at 1 µM; 78% of 5,600 active
GDH-TPI counter-2 = inhibits GDH-TPI coupling enzymes, flagging Mtb FBA hits; shares compounds with FBA Mtb inh; GDH-TPI coupled enzyme counterscreen, fluorescence; inhibition, % at 1 µM; 81% of 5,600 active; AID 652141; in the data active means inhibition above about 10%
GDH-TPI dose = inhibits GDH-TPI coupling enzymes in dose response; shares compounds with FBA Mtb inh; GDH-TPI coupled enzyme assay, fluorescence, artifact counterscreen; IC50, µM; 79% of 170 active; AID 652145; call rule not given here
Hits are given with their value; i = inactive; nt = no result shown; + = active, no number; ! = a repeat was not active. Shown are actives, neighbours in structure and some others; about 2.9% of the full set was active somewhere. Unless noted, no stated cut-off is given here; in the data, active means inhibition above about 27%; inactive means the rest.

SMILES	GDH-TPI counter-1	Mtb hypoxia inh	Mtb BioA inh	FadD28 binding	FBA Mtb inh	Mtb FBA inh conf	GDH-TPI counter-2	others
C#CCOc1ccc2c(C)cc(=O)oc2c1	i	nt	i	i	40.4	63.5	43.6
COc1ccc2nc3oc(C(=O)NCc4cccs4)cc3cc2c1	i	nt	i	i	32	i	i
COc1ccc(C=NNC(=O)c2ccc(N(C)S(=O)(=O)c3ccccc3)cc2)cc1	nt	i	nt	nt	nt	nt	nt
CCCn1c(C)csc1=NC(=S)Nc1ccccc1	nt	i	nt	nt	nt	nt	nt
COc1ccc(Oc2ccc(N/C=C3/CCCC3=O)cc2)cc1	i	i	i	i	i	nt	nt
CCCNS(=O)(=O)c1cccc(C(=O)OCc2cc(=O)oc3cc(OC)ccc23)c1	i	i	i	i	38.0	76.4	58.8
C[C@@H]1CN([C@H](C)CO)C(=O)c2cc(NC(=O)Cn3cnnn3)ccc2O[C@@H]1CN(C)S(=O)(=O)c1cccs1	nt	nt	i	nt	nt	nt	nt
Cc1cccn2c(=O)c3cc(C(=O)O)n(C)c3nc12	i	nt	nt	i	81	80	58
C=CCC(CC(=O)N(CCO)Cc1ccccc1)C(=O)NC(COC(=O)C(CC=C)CC(=O)OC(C)(C)C)Cc1ccccc1 (stereo not given)	nt	i	nt	nt	nt	nt	nt
O=C1c2ccccc2NC(c2cccc(F)c2)N1Cc1ccccc1 (stereo not given)	i	i	i	i	57.9	97.0	81.3
CC(=NNC(=O)c1[nH]c2c([N+](=O)[O-])cc(C)cc2c1-c1ccccc1)c1cccnc1	nt	i	nt	nt	nt	nt	nt
CCC(=O)NN=C(C)CC(=O)Nc1ccc2ccccc2c1	nt	i	nt	nt	nt	nt	nt
CCC1(CC)C(=O)C2=C3C(CC(C(=O)OC)CC(C(=O)OC)C31)n1c(=O)n(-c3ccccc3)c(=O)n1C2C (stereo not given)	nt	i	nt	nt	nt	nt	nt
NC(CC(=O)NCCOc1ccccc1)=NO	nt	i	nt	nt	nt	nt	nt
CNC[C@H]1Oc2ccc(NC(=O)Cc3cn(C)c4ccccc34)cc2C(=O)N([C@H](C)CO)C[C@H]1C	nt	nt	i	nt	nt	nt	nt
Cc1nc2c(C#N)cnn2c2c1CCN2CC1CCCO1 (stereo not given)	i	i	i	i	i	nt	nt
COC(=O)c1[nH]c2ccc(Cl)cc2c1NC(=O)Oc1ccccc1	i	nt	i	i	66	i	i
COc1ccc2c(COC(=O)CNS(=O)(=O)c3ccc(C)c(C)c3)cc(=O)oc2c1	i	i	i	i	72.7	30.9	27.8
CSc1ccc(-c2cc3c(c4c2ccn4C)C2CCC3O2)cc1 (stereo not given)	nt	nt	i	i	101	i	12
COc1ccc2c(CN3CCCC3)cc(=O)oc2c1	nt	nt	i	i	36.1	i	i	GDH-TPI dose=5.07
CCC(=O)Nc1cccc(C2=NN(c3ccccc3)C(c3ccc(OC)cc3)C2)c1 (stereo not given)	i	i	i	i	77	104	69
CCOCCCNC(=O)c1cc2c(-c3ccc(Cl)cc3)nn(C)c2s1	i	nt	i	i	62.6	71.1	55.0
CCCNC(=O)Nc1ccc2c(c1)C(=O)N(C)C[C@H](OC)[C@@H](C)CN(C(=O)CC)[C@@H](C)CO2	nt	nt	i	nt	nt	nt	nt
COc1ccc(C2CC(c3ccccc3)=NN2c2ccc(Cl)c(C(=O)O)c2)cc1 (stereo not given)	i	i	i	i	86	+	+
Cc1ccc(C2Nc3ccccc3C(=O)N2Cc2ccco2)cc1 (stereo not given)	i	i	i	i	43.0	85.7	56.2
SMILES	GDH-TPI counter-1	Mtb hypoxia inh	Mtb BioA inh	FadD28 binding	FBA Mtb inh	Mtb FBA inh conf	GDH-TPI counter-2	others
O=c1cc(-c2cccnc2)oc2c1ccc1ccccc12	i	nt	i	i	45	+	186
CO[C@@H]1CN(C)C(=O)c2cc(NC(=O)C3CC3)ccc2OC[C@@H](C)N(Cc2cc(F)ccc2F)C[C@@H]1C	nt	nt	i	nt	nt	nt	nt
Cn1c(O)c(C=NCc2cccs2)c(=O)n(C)c1=O	i	i	i	i	i	nt	nt
O=C1OCc2cccc3cccc1c23	i	i	i	i	50	198	174
Cc1cccc2c(C(=O)O)c3cccc(C)c3nc12	i	i	nt	i	94.9	52.1	54.6
Cc1ccc(S(=O)(=O)N(C)C[C@H]2Oc3ccc(NC(=O)NC(C)C)cc3CC(=O)N([C@H](C)CO)C[C@@H]2C)cc1	nt	nt	i	nt	nt	nt	nt
COc1ccccc1-c1ccc2c(c1)O[C@H](CN(C)S(=O)(=O)c1ccccc1)[C@H](C)CN([C@@H](C)CO)S2(=O)=O	nt	nt	i	nt	nt	nt	nt
CC(=O)NN1CCc2cc3ccc(C)cc3nc21	i	i	i	i	40	i	i
COc1ccc(NC(=O)Nc2cccc3c2O[C@@H](CN(C)C(=O)Nc2cccc4ccccc24)[C@H](C)CN([C@H](C)CO)C3=O)cc1	nt	nt	i	nt	nt	nt	nt
Cn1c(SCC(=O)N2CCCC2)nnc1-c1ccc(S(=O)(=O)N2CCCC2)cc1	i	i	i	i	i	nt	nt
Cc1ccc(NC(=O)CN(C)CC(=O)Nc2ccccc2C(=O)Nc2ccccc2)cc1	i	i	nt	i	73.0	i	i
C[C@H](O)C(=O)C1=Nc2c(nc(N)[nH]c2=O)NC1	i	nt	i	i	27	41	33
O=C(Nc1nccs1)[C@@H]1[C@@H](CO)[C@@H]2Cn3c(cccc3=O)[C@@H]2N1C(=O)C1CC1	nt	nt	i	nt	nt	nt	nt
CCOC(=O)C1=C(C)N=c2sc(=Cc3cccn3C)c(=O)n2C1c1cccc(OC)c1OC (stereo not given)	nt	i	nt	nt	nt	nt	nt
O=C(NC1CCCC1)c1cc2c(ccc3ccccc32)o1	i	nt	i	i	40	107	80
Clc1ccc(-c2cn3ccccc3n2)cc1	i	i	i	i	i	nt	nt
Cc1cc(Nc2cnc3ccccc3n2)n(-c2ccccc2)n1	i	i	i	i	i	nt	nt
CCCC(=O)N1CCN(c2nc(CC(C)C)c3c(c2C#N)CCC3)CC1	i	nt	i	i	32	159	120
CC(NC(=O)c1nc[nH]c1C(=O)NCc1ccccc1)C(=O)OC(C)(C)C (stereo not given)	nt	i	nt	nt	nt	nt	nt
CC(C)OCCCNC(=O)c1cc(-c2cccs2)nc2ccccc12	i	i	i	i	93	88	83
CC(=O)c1ccc(N2CCN(C(=O)C3CCN(S(=O)(=O)c4ccc(F)cc4)CC3)CC2)cc1	i	i	i	i	i	nt	nt
O=Cc1ccc(-c2ccc(F)cc2)o1	i	i	i	i	i	nt	nt
CCOc1ccc(-c2nnc(-c3cccs3)o2)cc1OCC	i	i	nt	i	i	nt	nt
CC1=C(C#N)C(C)C2=C(CC(C)(C)CC2=O)N1 (stereo not given)	i	i	i	i	57	71	65
Cc1ccc(S(=O)(=O)/N=C2/NC(=O)/C(=C/c3cccnc3)S2)cc1	i	nt	nt	i	i	nt	nt
